Experimental data as given in PubChem BioAssay AID624138 (Broad Institute, 2012).
In all, about 17,000 compounds went through this assay and about 35 (0.2%) were called active.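 How the source made its calls: active means compounds whose four printed spots each show fluorescence over background unusually high for their array block, chance value under 7%; inactive means the rest.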 The list comes from a sample in which actives are over-represented; it also holds similar structures and randomly drawn compounds.

Biological target: Signal transducer and activator of transcription 3 (Homo sapiens) (UniProt P40763)
Sequence (P40763 whole entry, looked up): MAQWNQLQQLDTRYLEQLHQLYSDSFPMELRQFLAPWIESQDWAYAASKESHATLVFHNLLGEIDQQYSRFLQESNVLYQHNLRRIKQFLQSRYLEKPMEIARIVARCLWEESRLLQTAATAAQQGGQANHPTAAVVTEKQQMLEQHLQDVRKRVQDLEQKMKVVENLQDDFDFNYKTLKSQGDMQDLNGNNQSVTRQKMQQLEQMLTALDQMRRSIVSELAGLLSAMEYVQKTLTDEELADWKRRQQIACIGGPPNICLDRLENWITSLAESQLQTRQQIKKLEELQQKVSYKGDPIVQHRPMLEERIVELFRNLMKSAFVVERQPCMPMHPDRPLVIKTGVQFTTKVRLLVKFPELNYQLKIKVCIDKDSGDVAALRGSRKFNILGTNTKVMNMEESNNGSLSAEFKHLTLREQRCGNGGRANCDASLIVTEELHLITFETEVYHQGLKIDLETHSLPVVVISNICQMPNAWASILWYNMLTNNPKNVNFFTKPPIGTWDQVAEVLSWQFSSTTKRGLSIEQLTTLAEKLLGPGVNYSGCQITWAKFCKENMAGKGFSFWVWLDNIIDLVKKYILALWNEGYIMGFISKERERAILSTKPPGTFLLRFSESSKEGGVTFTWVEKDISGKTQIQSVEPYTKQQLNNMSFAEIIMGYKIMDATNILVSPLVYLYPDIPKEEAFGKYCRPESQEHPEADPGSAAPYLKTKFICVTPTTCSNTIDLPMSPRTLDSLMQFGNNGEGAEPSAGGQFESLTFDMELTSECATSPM
Assay: STAT3 binders, primary screen, biochemical, small molecule microarray, single point, set 2 (AID 624138)
Settings: His-STAT3 binding, anti-His fluorescence

Row | Structure (SMILES) | outcome
1 | O=[N+]([O-])c1ccc(NCCNS(=O)(=O)c2ccc(Br)cc2)c(C(F)(F)F)c1 | inactive
2 | C[C@H]1CN([C@@H](C)CO)C(=O)Cc2cc(NC(=O)Nc3ccc4c(c3)OCO4)ccc2O[C@H]1CN(C)CC1CC1 | inactive
3 | C[C@@H]1CCCCO[C@@H](CN(C)C)[C@@H](C)CN([C@H](C)CO)C(=O)c2cc(NC(=O)c3ccncc3)ccc2O1 | inactive
4 | CNC[C@@H]1Oc2c(NC(=O)C3CCOCC3)cccc2C(=O)N([C@@H](C)CO)C[C@H]1C | inactive
5 | C[C@@H]1CN([C@H](C)CO)C(=O)Cc2cc(NC(=O)NC3CCCCC3)ccc2O[C@H]1CN(C)S(=O)(=O)c1ccc(Cl)cc1 | inactive
6 | OC(COc1ccc2ccccc2c1)Cn1cncn1 (centres undefined) | inactive
7 | CNC[C@@H]1Oc2ccc(NC(=O)CCC(F)(F)F)cc2C(=O)N([C@@H](C)CO)C[C@@H]1C | inactive
8 | COc1ccc(S(=O)(=O)Nc2ccc3c(c2)C(=O)N([C@H](C)CO)C[C@@H](C)[C@@H](CN(C)Cc2ccccc2)O3)cc1 | inactive
9 | C[C@H](CO)N1C[C@H](C)[C@H](CN(C)S(=O)(=O)c2ccc(F)cc2)Oc2ncc(-c3ccc(F)cc3)cc2C1=O | inactive
10 | CNC[C@@H]1Oc2ccc(NC(=O)Nc3ccc4c(c3)OCO4)cc2C(=O)N([C@H](C)CO)C[C@@H]1C | inactive
11 | C[C@@H]1CN([C@@H](C)CO)C(=O)c2cc(NS(C)(=O)=O)ccc2O[C@@H]1CN(C)C(=O)Nc1ccc(F)cc1 | inactive
12 | C[C@@H]1CN([C@@H](C)CO)C(=O)c2cc(NC(=O)Nc3cccc4ccccc34)ccc2O[C@@H]1CN(C)C(=O)NC1CCCCC1 | inactive
13 | Cc1noc(C)c1S(=O)(=O)Nc1ccc2c(c1)C(=O)N([C@H](C)CO)C[C@H](C)[C@H](CN(C)C(=O)CCC(F)(F)F)OCCCC[C@H](C)O2 | inactive
14 | C[C@@H]1CCCCO[C@H](CN(C)C(=O)CCC(F)(F)F)[C@H](C)CN([C@H](C)CO)C(=O)c2cc(NS(C)(=O)=O)ccc2O1 | inactive
15 | N#Cc1cccc(CSc2nnc(CCCO)n2-c2ccccc2)c1 | inactive
16 | CC(=O)OC[C@H]1O[C@@H](Oc2c(-c3ccc(O)c(O)c3)oc3cc(O)cc(O)c3c2=O)[C@H](O)[C@@H](O)[C@@H]1O | inactive
17 | Cc1cccc(-n2c(SCC(N)=O)nnc2-c2ccncc2)c1C | inactive
18 | Cc1ccc(-c2cc(C(F)(F)F)n3nc(C(=O)NCCN4CCOCC4)c(Cl)c3n2)cc1 | inactive
19 | C=C1C(=C/C=C2\CCC[C@]3(C)[C@@H]([C@H](C)CCCC(C)(C)O)CC[C@@H]23)C[C@@H](O)C[C@@H]1O | inactive
20 | C[C@@H]1CN([C@@H](C)CO)C(=O)c2cc(NS(C)(=O)=O)ccc2O[C@@H]1CN(C)C | inactive
21 | O=[N+]([O-])c1ccccc1/C=C/CN1CCC(O)CC1 | inactive
22 | C[C@@H]1CCCCO[C@H](CN(C)C(=O)C2CCCCC2)[C@@H](C)CN([C@@H](C)CO)C(=O)c2cc(NC(=O)Nc3ccccc3)ccc2O1 | inactive
23 | C[C@H]1CN([C@@H](C)CO)C(=O)CCCn2nncc2CO[C@H]1CN(C)Cc1ccccc1 | inactive
24 | CC(C)(C)c1ccc(OCC(=O)Nc2cccc(NC(=O)c3ccccc3)c2)cc1 | inactive
25 | CCN(CCCCOC(=O)c1ccc(OC)c(OC)c1)C(C)Cc1ccc(OC)cc1 (centres undefined) | inactive

Row | Structure (SMILES) | outcome
26 | C=C1CCCC(C)(C(=O)OC)C1CC/C(C)=C/CCC1=CC(=O)OC1 (centres undefined) | inactive
27 | C[C@@H]1CN([C@H](C)CO)C(=O)Cc2cc(NC(=O)CCN3CCOCC3)ccc2O[C@H]1CN(C)Cc1ccncc1 | inactive
28 | C[C@@H]1CN([C@H](C)CO)C(=O)CCCn2nncc2CO[C@@H]1CN(C)C | inactive
29 | Cc1cc(OCC(=O)Nc2ccccc2C(N)=O)cc(C)c1Br | inactive
30 | COC(=O)C(C)N(C(=O)c1ccccc1[N+](=O)[O-])c1c(C)cccc1C (centres undefined) | inactive
31 | C[C@H](CO)N1C[C@H](C)[C@H](CN(C)S(=O)(=O)c2cn(C)cn2)Oc2ccc(N(C)C)cc2C1=O | inactive
32 | Cc1noc(C)c1NC(=O)Nc1cccc2c1O[C@H](CN(C)C(=O)Nc1c(C)noc1C)[C@@H](C)CN([C@@H](C)CO)C2=O | inactive
33 | CC(=O)c1c(C)n(CC(=O)O)c2ccccc12 | inactive
34 | Cc1nnc(SCc2cc(=O)[nH]c(N3CCN(Cc4ccccc4)CC3)n2)s1 | inactive
35 | C[C@H](CO)N1C[C@H](C)[C@H](CN(C)C)Oc2c(NS(=O)(=O)c3ccc(Cl)cc3)cccc2C1=O | inactive
36 | C[C@@H]1CN([C@@H](C)CO)C(=O)c2cc(N(C)C)ccc2O[C@@H](C)CCCCO[C@H]1CN(C)C(=O)CCCN(C)C | inactive
37 | COc1ccc(CCN2C(=O)[C@@]3(Cc4ccccc42)c2ccccc2C(=O)N(Cc2ccccc2C(F)(F)F)[C@H]3c2ccc(CO)cc2)cc1 | inactive
38 | Cc1noc(C)c1NC(=O)Nc1ccc2c(c1)C(=O)N([C@@H](C)CO)C[C@H](C)[C@@H](CN(C)C(=O)C1CCCCC1)OCCCC[C@@H](C)O2 | inactive
39 | Cc1noc(C)c1NC(=O)Nc1ccc2c(c1)CC(=O)N([C@H](C)CO)C[C@@H](C)[C@H](CN(C)S(=O)(=O)c1cccs1)O2 | inactive
40 | C[C@H](CO)N1C[C@H](C)[C@H](CN(C)C(=O)NC2CCCCC2)Oc2c(NC(=O)c3nc4ccccc4s3)cccc2C1=O | inactive
41 | Cc1ccc(-n2c(SCC(=O)Nc3ccc(F)c(F)c3)nnc2-c2ccccn2)cc1 | inactive
42 | C[C@H](CO)N1C[C@H](C)[C@H](CN(C)C(=O)CCC(F)(F)F)OCCCC[C@H](C)Oc2ccc(NS(C)(=O)=O)cc2C1=O | active
43 | C[C@@H]1CCCCO[C@@H](CN(C)Cc2ccncc2)[C@H](C)CN([C@@H](C)CO)C(=O)c2cc(N(C)C)ccc2O1 | inactive
44 | Cc1noc(C)c1NC(=O)Nc1ccc2c(c1)CC(=O)N([C@H](C)CO)C[C@H](C)[C@H](CN(C)C(=O)NC(C)C)O2 | inactive
45 | COC(=O)c1c(NC(=O)c2cc(-c3ccccn3)nc3c(C)cc(C)cc23)sc(C)c1C | inactive
46 | C[C@@H]1CCCCO[C@@H](CN(C)C(=O)c2ccccc2)[C@H](C)CN([C@@H](C)CO)C(=O)c2cc(NS(=O)(=O)c3cn(C)cn3)ccc2O1 | inactive
47 | O=C(NC1CC1)C1=C[C@H](c2coc3ccccc3c2=O)C[C@H](OCCCCO)O1 | inactive
48 | C[C@@H]1CCCCO[C@H](CN(C)Cc2ccccc2)[C@H](C)CN([C@@H](C)CO)C(=O)c2cc(NS(=O)(=O)c3ccccc3)ccc2O1 | inactive
49 | COc1ccc(S(=O)(=O)N(C)C[C@H]2Oc3c(NC(=O)NC4CCCCC4)cccc3C(=O)N([C@@H](C)CO)C[C@@H]2C)cc1 | inactive
50 | Cc1ccc(-n2c(SCC(=O)c3ccccc3)nnc2-c2ccncc2)cc1C | inactive

Row | Structure (SMILES) | outcome
51 | Cc1noc(C)c1NC(=O)N(C)C[C@@H]1Oc2ccc(NC(=O)Nc3ccc4c(c3)OCO4)cc2CC(=O)N([C@H](C)CO)C[C@H]1C | inactive
52 | COCCCNC(=O)[C@@]1(Cc2ccccc2)COC(c2ccc(OCCCO)cc2)=N1 | inactive
53 | Cc1noc(C)c1S(=O)(=O)Nc1ccc2c(c1)C(=O)N([C@@H](C)CO)C[C@@H](C)[C@@H](CN(C)C)O2 | inactive
54 | C[C@H]1CN([C@@H](C)CO)C(=O)c2cc(N(C)C)ccc2O[C@@H]1CN(C)Cc1ccccc1 | inactive
55 | O=C1C[C@@](C(=O)NCC(F)(F)F)(c2ccc([N+](=O)[O-])cc2)[C@@H](c2ccc(CO)cc2I)N1C1CCCCC1 | inactive
56 | C[C@@H]1CN([C@H](C)CO)C(=O)CCCn2cc(nn2)CO[C@@H]1CN(C)C(=O)Nc1ccc2c(c1)OCO2 | inactive
57 | O=C(NCc1ccccc1)C1=C[C@H](C2CC2)C[C@H](OCc2ccc(CO)cc2)O1 | inactive
58 | O=C(CS(=O)(=O)c1ccccc1)Nc1ccc2c(c1)OCCO2 | inactive
59 | Oc1ccc(-c2c(-c3ccccc3)nn3c(C(F)(F)F)cc(C(F)(F)F)nc23)cc1 | inactive
60 | O=c1c(-c2ccc(O[C@@H]3O[C@H](CO)[C@@H](O)[C@H](O)[C@H]3O)cc2)coc2c([C@@H]3O[C@H](CO)[C@@H](O)[C@H](O)[C@H]3O)c(O)cc(O)c12 | inactive
61 | COC(=O)C1=C[C@H](O[C@@H]2O[C@H](CO)[C@@H](O)[C@H](O)[C@H]2O)C[C@H]2[C@]3(C)C[C@@H](c4ccoc4)OC(=O)[C@H]3CC[C@@]12C | inactive
62 | Cc1ccc(S(=O)(=O)N(C)C[C@H]2Oc3ccc(NC(=O)CCC(F)(F)F)cc3C(=O)N([C@@H](C)CO)C[C@H]2C)cc1 | inactive
63 | O=C(NCc1ccco1)c1nc2ncccn2n1 | inactive
64 | C[C@H]1CCCCO[C@@H](CN(C)Cc2ccccc2)[C@@H](C)CN([C@@H](C)CO)C(=O)c2cc(NC(=O)CCCN(C)C)ccc2O1 | inactive
65 | COc1ccc(OC)c(NC(=O)c2cnn(-c3ccccc3Cl)c2NC(=O)c2ccco2)c1 | inactive
66 | COc1ccc(S(=O)(=O)N(C)C[C@@H]2Oc3c(NS(=O)(=O)c4ccccc4)cccc3C(=O)N([C@@H](C)CO)C[C@@H]2C)cc1 | inactive
67 | Oc1cc(O)c2c(c1)OC(c1ccc(O)c(O)c1)C(O)C2 (centres undefined) | inactive
68 | C[C@H](CO)N1C[C@H](C)[C@H](CN(C)Cc2ccc(C(=O)O)cc2)Oc2c(NC(=O)C3CCOCC3)cccc2C1=O | inactive
69 | Cc1sc2nc(SCC(=O)Nc3ccccc3C(F)(F)F)nc(N)c2c1C | inactive
70 | COCCCNC(=O)C(=O)c1cn(C)c2ccccc12 | inactive
71 | Cc1noc(C)c1NC(=O)Nc1ccc2c(c1)C(=O)N([C@@H](C)CO)C[C@@H](C)[C@H](CN(C)C)O2 | inactive
72 | COC(=O)c1ccccc1NC(=O)CNS(=O)(=O)c1cc(Cl)ccc1Cl | inactive
73 | C[C@H]1CCCCO[C@H](CN(C)Cc2ccccc2)[C@@H](C)CN([C@@H](C)CO)C(=O)c2cc(NS(C)(=O)=O)ccc2O1 | inactive
74 | CCn1c(SCC(=O)O)nnc1-c1ccc(OC)cc1 | inactive
